Shown are actives, neighbours in structure and some others; about 12% of the full set was active somewhere.
Sm TGR block – blocks Schistosoma mansoni thioredoxin glutathione reductase; 360,000 compounds, 3% hits; AID 485364; purified TGR, DTNB reduction, TNB absorbance 405 nm; Potency, µM (titrated, usually from 114 µM), without a hit: at the top dose activity change, negative = inhibition, most hits filed as inhibitors; also: % is scaled to controls: 0 for no effect and ±100 for the full control effect; nearly all actives have a fitted effect of over 60% in size
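First, TGR (20 nM dispensed) and NADPH were mixed with compound. Second, a 15 min room-temperature incubation followed. Third, further NADPH and then DTNB were added to start the reaction. Finally, TNB absorbance was monitored kinetically.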
Pf growth 48h – P. falciparum growth inhibition at 48 hours (one generation); P. falciparum luciferase growth in erythrocytes, 48 h; Potency, µM (top dose mostly 28.7 µM), inactives show at the top dose activity change, negative = inhibition, most hits filed as inhibitors; 310,000 compounds, 5.9% hits; also: % is scaled to controls: 0 for no effect and ±100 for the full control effect
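Luminescence readout; reporter = integrated firefly luciferase in P. falciparum. RBC culture at 2% hematocrit, 0.1% parasitemia final, 37 C/5% CO2; decreased signal taken as growth inhibition.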
SARS PLpro yeast – SARS-CoV PLP inhibition in yeast; S. cerevisiae expressing SARS-CoV PLpro, growth rescue; AID 485353; Potency, µM (highest dose often 32.9 µM), without a hit: at the highest dose activity, positive = growth rescue, usual class: activators; 330,000 compounds, 0.19% hits; calls by dose curve; also: 0% is about no effect; nearly all actives have a fitted effect of over 55% in size
Pf growth 96h – inhibits malaria parasite growth, 96 h; P. falciparum luciferase reporter growth, 96 h; Potency, µM (series often up to 28.7 µM), for inactives: at the top dose activity change, negative = inhibition, most hits filed as inhibitors; 320,000 compounds, 6.9% hits; AID 504834; also: % is scaled to controls: 0 for no effect and ±100 for the full control effect
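Luminescence readout: decreased luciferase signal marks inhibited growth of reporter-expressing P. falciparum in infected red cells (2% hematocrit, 0.05% parasitemia final), exposed to compound two generations (96 h, 37 C, 5% CO2).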
AmpC inh no detg – inhibitors of E. coli AmpC beta-lactamase without detergent | P00811 | AmpC nitrocefin hydrolysis, absorbance 480 nm, 0.0001% Triton | Potency, µM (top dose mostly 57.1 µM), for inactives: top-dose activity change, negative = inhibition, hits mostly inhibitors | 330,000 compounds, 0.52% hits | AID 485341;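 also: plate controls were no compound for no effect and no enzyme for full effect; nearly all actives have a fitted effect of over 20% in size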
Target sequence (P00811 whole entry, looked up): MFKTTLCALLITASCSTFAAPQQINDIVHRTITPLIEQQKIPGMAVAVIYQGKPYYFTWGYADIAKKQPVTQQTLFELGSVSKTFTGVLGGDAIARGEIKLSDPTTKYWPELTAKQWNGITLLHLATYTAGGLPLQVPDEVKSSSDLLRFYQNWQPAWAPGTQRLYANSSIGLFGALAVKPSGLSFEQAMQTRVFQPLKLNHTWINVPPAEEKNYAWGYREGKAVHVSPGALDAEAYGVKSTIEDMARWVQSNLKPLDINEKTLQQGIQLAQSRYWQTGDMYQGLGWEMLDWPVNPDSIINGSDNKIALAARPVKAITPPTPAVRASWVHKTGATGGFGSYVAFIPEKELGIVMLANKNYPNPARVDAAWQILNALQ
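20 mM phosphate pH 7.0 + 0.01% (detergent screen) or 0.0001% Triton X-100; 5.3 nM AmpC reagent; cpd preinc 15 min RT; nitrocefin (800 uM stock) to start; A480 q20 s × 4 min; Activity was normalised to no-enzyme and no-compound control wells.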
AmpC inh detg – blocks E. coli AmpC beta-lactamase in detergent assay | 370,000 compounds, 0.041% hits | P00811 | AID 485294 | Potency, µM (top dose mostly 114 µM), for the others: at the top dose activity change, negative = inhibition, usual class: inhibitors | AmpC hydrolysis of nitrocefin, absorbance 480 nm, 0.01% Triton;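 also: 0% = no-compound wells and -100% = no-enzyme wells; nearly all actives have a fitted effect of over 25% in size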
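AmpC (5.3 nM in the dispensed reagent) in 20 mM phosphate pH 7.0 with 0.01% (detergent screen) or 0.0001% Triton X-100 was preincubated with compounds for 15 min at room temperature. Nitrocefin was then added from an 800 uM solution, and hydrolysis was followed at 480 nm.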
* marks the source's active call; other numbers are inactive results; ! = not active in a repeat; [ ] = dose if it differs, or a comment. Unless noted, calls follow the shape of the dose curve; as a rule, active = well fitted curve in the direction sought with a large enough effect; inconclusive = small, poorly fitted or top-dose-only effect, or another doubt; inactive = no such curve, though single readings can be large; an effect the other way counts as inactive or inconclusive. Potency is read from the fitted curve at half-maximal effect.

What do the screens show for `CCC(=O)N(CCC(c1ccco1)c1ccccc1OC)Cc1cccs1` (configuration not stated)?
Sm TGR block: 18µM*; SARS PLpro yeast: -7%; Pf growth 96h: 10µM*; AmpC inh no detg: 36%; AmpC inh detg: -1%

How did Cc1ccc(S(=O)(=O)n2nc(OC(=O)c3ccccc3C)cc2N)cc1 do in these assays?
Sm TGR block: -8%; Pf growth 48h: 12%; SARS PLpro yeast: 4%; Pf growth 96h: inconclusive; AmpC inh no detg: 32µM*; AmpC inh detg: -14%

What do the screens show for `CCOC(=O)[C@H]1[C@H]2COc3cc(OC)ccc3[C@@H]2N2C(=O)c3ccc(F)cc3NC(=O)[C@@]12C`?
Sm TGR block: 7%; Pf growth 48h: inconclusive; SARS PLpro yeast: 6%; Pf growth 96h: inconclusive; AmpC inh no detg: -16%; AmpC inh detg: 0%

What do the screens show for `COc1ccc(-n2nnnc2SCC(=O)Nc2c(C)n[nH]c2C)cc1`?
SARS PLpro yeast: -2%; AmpC inh no detg: -23%

Results for CCn1nc(C)c(Oc2ccccc2O)c1C ?
Sm TGR block: 6%; Pf growth 48h: -1%; SARS PLpro yeast: 8%; Pf growth 96h: 12µM*; AmpC inh no detg: -15%; AmpC inh detg: inconclusive

What do the screens show for `Cc1cccc2sc(NC(=O)C3CCN(S(=O)(=O)c4cc([N+](=O)[O-])ccc4Cl)CC3)nc12`?
Sm TGR block: -34%; Pf growth 48h: -20%; SARS PLpro yeast: -16%; Pf growth 96h: inconclusive; AmpC inh no detg: -41%; AmpC inh detg: -4%

How did Cc1csc(NC(=O)C2CCN(S(=O)(=O)c3cccs3)CC2)n1 do in these assays?
Sm TGR block: -4%; Pf growth 48h: -2%; SARS PLpro yeast: 0%; Pf growth 96h: 55%; AmpC inh no detg: -33%; AmpC inh detg: -12%

Results for COc1ccc(CCNC(=O)COc2ccc3c(C)cc(=O)oc3c2)cc1OC ?
Sm TGR block: -5%; Pf growth 48h: 12%; SARS PLpro yeast: -2%; Pf growth 96h: 2.9µM*; AmpC inh no detg: -20%; AmpC inh detg: -4%

Results for CCc1ccccc1NC(=O)c1ccc2c(O)c(S(=O)(=O)c3ccccc3)c(=O)[nH]c2c1 ?
Sm TGR block: 4%; AmpC inh detg: 12%

How did O=C(COc1ccccc1Cl)N1CCN(c2ccc([N+](=O)[O-])c(N3CCCCC3)c2)CC1 do in these assays?
Sm TGR block: 0%; Pf growth 48h: inconclusive; SARS PLpro yeast: 9%; Pf growth 96h: inconclusive; AmpC inh no detg: 8%; AmpC inh detg: -4%

Results for COc1ccccc1-n1c(=O)c2c3c(sc2n2c(=S)[nH]nc12)CCC3 ?
Sm TGR block: -7%[57.1 µM]; Pf growth 48h: 10%; SARS PLpro yeast: -2%; Pf growth 96h: 420%; AmpC inh no detg: -11%; AmpC inh detg: 2%

How did Cc1ccc(C2C(C#N)=C(N)N(c3cccnc3)C3=C2C(=O)CCC3)c(C)c1 (configuration not stated) do in these assays?
Pf growth 48h: inconclusive; SARS PLpro yeast: 1%; Pf growth 96h: -27%; AmpC inh no detg: 2%; AmpC inh detg: inconclusive

What do the screens show for `O=C(/C=C\c1cn(-c2ccccc2)nc1-c1ccc2c(c1)OCCO2)N1CCOCC1`?
Sm TGR block: 19%; Pf growth 48h: inconclusive; SARS PLpro yeast: 0%; Pf growth 96h: 76%; AmpC inh no detg: 172%; AmpC inh detg: -8%

What do the screens show for `O=C(CSc1nc(NS(=O)(=O)c2ccccc2)cc(=O)[nH]1)Nc1ccc(F)cc1`?
Sm TGR block: -20%; Pf growth 48h: -20%; SARS PLpro yeast: 0%; Pf growth 96h: 1.9µM*; AmpC inh no detg: -37%; AmpC inh detg: inconclusive

How did O=C(c1cc(-c2ccc(F)cc2)nc2ccccc12)N1CCC1 do in these assays?
SARS PLpro yeast: -5%; AmpC inh no detg: 5%

Results for COc1ccc(Br)cc1C1C(C(=O)Nc2ccc(C)cc2C)=C(C)Nc2ncnn21 (configuration not stated) ?
Sm TGR block: -3%; AmpC inh detg: 2%

What do the screens show for `CCCn1c(NC(=O)C2CCN(S(=O)(=O)c3cccs3)CC2)nc2ccccc21`?
Sm TGR block: 5%; Pf growth 48h: 10µM*; SARS PLpro yeast: -6%; Pf growth 96h: 71%; AmpC inh no detg: -9%; AmpC inh detg: 5%

What do the screens show for `COc1ccc(N(C(=O)CNC(=O)c2ccco2)C(C(=O)NCC2CCCO2)c2ccc(OC)c(OC)c2)cc1` (configuration not stated)?
Sm TGR block: -3%; Pf growth 48h: -30%; SARS PLpro yeast: 2%; Pf growth 96h: -10%; AmpC inh no detg: 47%; AmpC inh detg: 6%

What do the screens show for `COc1ccc(-c2nnc(SCC(=O)NC(C)c3ccccc3)o2)cc1` (configuration not stated)?
Sm TGR block: 0%; Pf growth 48h: 1%; SARS PLpro yeast: -8%; Pf growth 96h: 10µM*; AmpC inh no detg: -11%; AmpC inh detg: inconclusive

Results for Cc1ccc(S(=O)(=O)N2CCC(C(=O)NCCN3CCCCCC3)CC2)cc1 ?
Sm TGR block: inconclusive; Pf growth 48h: 12µM*; SARS PLpro yeast: -2%; Pf growth 96h: -3%; AmpC inh no detg: 100%; AmpC inh detg: 0%

How did CCOc1ccc(CCNc2nc3ccccc3n3c(C)nnc23)cc1OCC do in these assays?
Sm TGR block: 9%; Pf growth 48h: 5.2µM*; SARS PLpro yeast: -1%; Pf growth 96h: 16%; AmpC inh no detg: -7%; AmpC inh detg: 3%

What do the screens show for `COc1ccc(NC(=O)CN(C)C(=O)c2cn(-c3ccccc3)nc2-c2ccc(F)cc2)cc1`?
Sm TGR block: -10%; Pf growth 48h: 12µM*; SARS PLpro yeast: 6%; Pf growth 96h: inconclusive; AmpC inh no detg: 8%; AmpC inh detg: -7%

Results for CC(C)Sc1nc(N2CCOCC2)c2c(c1C#N)CC(C)(C)SC2 ?
Sm TGR block: -21%; Pf growth 48h: inconclusive; SARS PLpro yeast: 5%; Pf growth 96h: inconclusive; AmpC inh no detg: 2%; AmpC inh detg: -13%

What do the screens show for `Cc1ccc(-n2nnnc2-c2cnc3cc4c(cc3c2C)OCO4)cc1`?
Sm TGR block: -23%; Pf growth 48h: 4%; SARS PLpro yeast: 9%; AmpC inh no detg: -17%; AmpC inh detg: inconclusive

How did COc1ccc(C(CCN2CCOCC2)c2c(OC)cc(OC)c3c(C)cc(=O)oc23)cc1 (configuration not stated) do in these assays?
Sm TGR block: 0%; Pf growth 48h: inconclusive; SARS PLpro yeast: -3%; Pf growth 96h: inconclusive; AmpC inh no detg: 213%; AmpC inh detg: -6%

What do the screens show for `CCOc1ccc(C(c2c(O)cc(C)n(Cc3ccco3)c2=O)N2CCN(c3ccccc3)CC2)cc1` (configuration not stated)?
Sm TGR block: 3.5µM*; AmpC inh detg: -2%

How did Cc1ccc(S(=O)(=O)Nc2ccc(O)c3cccnc23)cc1 do in these assays?
Sm TGR block: -19%; Pf growth 48h: 6.6µM*; SARS PLpro yeast: 2%; Pf growth 96h: 9.3µM*; AmpC inh no detg: -40%; AmpC inh detg: -9%

Compound activity as filed in PubChem BioAssay.
